Screening data: PubChem, National Center for Advancing Translational Sciences (NCATS)
This is a sample that favours compounds with a hit; in the whole collection about 19% have one here.
DT40 TDP1 CPT – DT40-hTDP1 cell growth loss with CPT; Potency, µM (highest dose often 46.2 µM), inactives show at the top dose activity change, negative = growth inhibition, hits mostly inhibitors; chicken DT40 Tdp1-/-;hTDP1 cells + 20 nM CPT, ATP luminescence, 48 h; hit rate 12% among 420,000; AID 686979; further: potency means the concentration at half of the fitted maximal effect; nearly all actives have a fitted effect of over 55% in size
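Chicken DT40 Tdp1-/- cells complemented with human TDP1, 400 cells/well, exposed to compounds plus 20 nM camptothecin for at least 48 h at 37 C; viability read as ATP content by CellTiter-Glo luminescence.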
TDP1 cell noCPT – qHTS for Inhibitors of human tyrosyl-DNA phosphodiesterase 1 (TDP1): qHTS in cells in absence of CPT. hit rate 15% among 420,000. Potency, µM (doses to about 46.2 µM), inactives show at the highest dose activity change, negative = growth inhibition, most hits filed as inhibitors. DT40 Tdp1-/- hTDP1 cells, no CPT, ATP luminescence, 48 h; further: potency means the concentration at half of the fitted maximal effect; nearly all actives have a fitted effect of over 55% in size
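Cells were dispensed at 400 per well, compounds added by pin tool, plates incubated ≥48 hr at 37 °C, then CellTiter-Glo added for 30 min at room temperature before luminescence reading. Line: DT40 Tdp1-/- complemented with hTDP1; camptothecin omitted.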
IL-1B inflam inh – blocks inflammasome-driven IL-1 beta release; AID 743279; hit rate 4.7% among 360,000; THP-1 LPS/ATP IL-1B secretion, AlphaLISA, 16 h; active compounds read low; activity change, % at 57.5 µM; in the data active means activity change below about -50%; inconclusive means mostly about -30% to -49%
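Secreted IL-1B measured by AlphaLISA bead assay after 16 h compound exposure of THP-1 cells; compounds (final up to 57.5 uM) added 1 h before LPS (250 ng/mL) and ATP (1.25 mM) stimulation; lower signal means less secretion.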
HT1080NT lethal – kills 2HG-producing HT-1080-NT fibrosarcoma cells | HT-1080-NT fibrosarcoma viability, CellTiter-Glo ATP luminescence, 48 h | Potency, µM (titrated, usually from 46.1 µM), without a hit: top-dose activity, negative = less viability, usual class: cytotoxic | hit rate 1.6% among 360,000;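 further: NT is the 2HG producing partner of a matched IDH1 knockdown line; potency means the concentration at half of the fitted maximal effect; 0% = DMSO-treated cells and -100% = media-only wells without cells; nearly all actives have a fitted effect of over 55% in size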
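Fibrosarcoma NT cells, 750 per well in 5% FBS RPMI, were exposed to compound for 48 hours. Viability: CellTiter-Glo luminescence.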
HT1080 IDH1KD tx – toxicity to HT-1080 IDH1 knockdown cells (counter line). HT-1080 IDH1 knockdown viability, ATP luminescence, 48 h. Potency, µM (doses to about 46.1 µM), without a hit: at the highest dose activity, negative = toxicity, usual class: cytotoxic. hit rate 2% among 360,000;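 further: potency means the concentration at half of the fitted maximal effect; 0% = DMSO wells and -100% = cell-free medium wells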
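Assay cells: HT-1080 with IDH1 knockdown, 750 per well, RPMI/5% FBS. Exposure: 48 h at 37 °C following 2 h pre-incubation. Read: CellTiter-Glo luminescence; fitted concentration-response, curve class assigned.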
ELG1 repair inh – inhibitors of ELG1-dependent DNA repair in HEK293T cells; AID 504467; Potency, µM (series often up to 46.1 µM), without a hit: at the top dose activity change, negative = inhibition, usual class: inhibitors; HEK293T ELG1-luciferase reporter, luminescence, 16 h; DNA damage induced by 5-fluorouridine; hit rate 2.3% among 330,000; further: potency means the concentration at half of the fitted maximal effect; nearly all actives have a fitted effect of over 55% in size
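HEK293T cells expressing luciferase-tagged ELG1 (2,000/well) received 5-Fluorouridine plus compound or DMSO for 16 hr at 37 °C. Luciferase was read by ONE-Glo luminescence after 30 min at room temperature.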
The depositor's hits bear a star; ? = inconclusive; . = no result shown; [ ] = remark or other dose. Unless noted, the call rests on the fitted dose curve; in most records, active means well fitted curve in the direction sought with a large enough effect; inconclusive means small, poorly fitted or top-dose-only effect, or another doubt; inactive means no such curve, though single readings can be large; an effect the other way counts as inactive or inconclusive. Unless noted, on the % scale 0 is the no-effect control and ±100 the full control effect.

SMILES	DT40 TDP1 CPT	TDP1 cell noCPT	IL-1B inflam inh	HT1080NT lethal	HT1080 IDH1KD tx	ELG1 repair inh
COCOc1cccc(CN2CCC2(C)C(=O)Nc2ccc(C)cc2)c1 (stereo not given)	?	?	-14	?	-25%	.
O=C(CN1C(=O)NC2(CCSC2)C1=O)NCc1ccccc1 (stereo not given)	5%	0%	-4	?	8%	-5%
Cc1nnc(SCc2ccccc2Cl)c2cc3occc3n12	?	16µM*	.	.	.	.
COc1cccc(C(=O)N(C)CC(=O)Nc2cccc3ccccc23)c1	-13%	1%	9	-8%[9.24 µM]	5%	?
CN(C)S(=O)(=O)c1cccc(COC(=O)CCNC(=O)c2ccc([N+](=O)[O-])cc2)c1	1%	-2%	-7	1%	-1%	0%
COc1ccc2c(c1)C1C=CCC1C(c1cc3c(cc1Br)OCO3)N2 (stereo not given)	?	18µM*	7	10µM*	10µM*	-8%
COC(=O)[C@]12CCCCC=C1N(Cc1cccc3ccccc13)C(=O)[C@H](CC(=O)N1CCC(c3ccccc3)CC1)C2	?	15µM*	-26	-3%	-10%	.
COc1ccc(S(=O)(=O)NCC(c2ccco2)N2CCOCC2)cc1OC (stereo not given)	-23%	-7%	.	.	.	.
O=C(c1cn(Cc2ccccc2)nc1-c1cccnc1)N1CCN(Cc2c(F)cccc2Cl)CC1	?	29µM*	17	2%	2%	9.2µM*
COc1ccc(N2C(=O)[C@@H]3C[C@H]2CN3Cc2cccn2-c2nccs2)cc1Cl	7%	?	.	.	.	.
O=C(OCCOc1cccc(Cl)c1)c1cc(S(=O)(=O)N2CCCCC2)ccc1N1CCOCC1	15µM*	8.2µM*	-14	-7%	-10%	5.2µM*
CCOc1ccc(NC(c2ccc(Cl)cc2)c2nnc(-c3cccc(F)c3)o2)cc1 (stereo not given)	?	-28%	.	.	.	.
COc1ccc(-c2nnc(-c3ccc(F)cc3)o2)cc1	0%	-4%	-7	?	22%	?
Cc1csc(NC(=O)c2cc3c(s2)CCCC3)n1	?	12µM*	-19	-22%	-26%	?
O=C(CCN1C(=O)C2C3C=CC(C3)C2C1=O)NCCc1ccccc1 (stereo not given)	?	26µM*	26	13%	17%	?
O=C1Nc2ccccc2C(=O)N(c2ccc3c(c2)OCCO3)C1C(=O)NC1CC1 (stereo not given)	1%	-1%	3	13%	19%	.
O=C(Nc1cccc(Cl)c1Cl)c1csc([C@H]2C[C@H](O)[C@@H](CO)O2)n1	15µM*	?	-23	1%	20%	.
CCCCN(CCCNC(=O)c1cc(Nc2ccc(OC)cc2)nc2ccccc12)Cc1ccccc1	21µM*	16µM*	.	.	.	.
O=C(Cc1ccc(Cl)cc1)N/N=C1\CCCc2ccccc21	?	23µM*	20	4%	-4%	-4%
CCCCNc1sc(S(=O)(=O)CC)nc1S(=O)(=O)c1ccc(C)cc1	?	23µM*	.	.	.	.
CCN1CCN(c2ccc(S(=O)(=O)N3CCCCC3)cc2NC(=O)c2ccc([N+](=O)[O-])o2)CC1	8.2µM*	7.3µM*	-25	-1%	2%	?
O=C(c1ccc2c(c1)N(Cc1ccccc1F)C(=O)c1ccccc1S2=O)N1CCCCC1 (stereo not given)	-22%	-11%	.	.	.	.
COc1ccc(Cl)cc1-c1noc([C@@H]2O[C@H](CO)[C@H](O)[C@H](O)[C@H]2O)n1	?	-14%	23	14%	23%	.
Cc1ccc(C(C(=O)NC(C)(C)C)N(Cc2ccccc2)C(=O)c2snc(C(N)=O)c2N)o1 (stereo not given)	-28%	?	-9	-1%	-7%	?
CS(=O)(=O)N(CC(=O)N1CCN(c2ccccc2)CC1)c1cc(C(F)(F)F)ccc1Cl	?	-26%	6	-1%	0%	-7%
